Screen size: about 290,000 compounds; about 11,000 (3.8%) were called active.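 How the source made its calls: active means mean replicate inhibition above about 79%, with every replicate also reaching it (limit read from the data); inconclusive means only one of the two criteria met; inactive means mean below limit and not every replicate reaching it.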 What follows is part of a selection rich in actives, with near analogues and random picks from the rest.
The molecules below were run against FAD-linked sulfhydryl oxidase ALR (Homo sapiens) (UniProt P55789) (assay: ALR-catalysed DTT oxidation blockers – biochemical, H2O2 detection, HRP-luminol luminescence, single point, primary screen (AID 485317)). Conditions: purified ALR, active compounds read high, concentration not given here.
FAD-linked sulfhydryl oxidase ALR (Homo sapiens), sequence (P55789 whole entry, looked up): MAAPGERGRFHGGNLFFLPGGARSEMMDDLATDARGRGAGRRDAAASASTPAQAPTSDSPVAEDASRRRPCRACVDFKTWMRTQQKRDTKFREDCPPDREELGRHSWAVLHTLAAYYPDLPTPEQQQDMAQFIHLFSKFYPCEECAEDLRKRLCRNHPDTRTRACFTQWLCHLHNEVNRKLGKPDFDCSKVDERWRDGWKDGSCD

Structure (SMILES)	inhibition
CN1/C(=C\C(=O)c2cccnc2Cl)C(C)(C)c2ccccc21	-13.8% (inactive)
O=C(NCCc1ccc(F)cc1)c1ccc2nccnc2c1	-6.27% (inactive)
CCOC(=O)c1c(-c2cccc(N)c2)cn2ccccc12	99% (active)
COc1ccc(S(=O)(=O)Nc2cc(C)on2)cc1NC(C)=O	-7.72% (inactive)
O=C(CCNC(=O)c1ccc(Cl)cc1)NC1CCCc2ccccc21 (stereo unspecified)	-6.93% (inactive)
O=C(O)c1ccc2c(c1)C(=O)N(c1ccc(/C=C/C(=O)c3ccccc3)cc1)C2=O	50.4% (inactive)
CC(C)(C)OC(=O)C[C@@H]1C/C=C\C[C@@H](CC(=O)N[C@@H](CO)Cc2ccccc2)C(=O)N2CCC[C@H]2COC1=O	-8.71% (inactive)
CCc1nnc(NC(=O)CSc2nnc(Cc3ccccc3)n2-c2ccc(OC)cc2)s1	-14.6% (inactive)
COc1ccc(C2(O)C(=O)Nc3ccccc32)cc1 (stereo unspecified)	-1.7% (inactive)
C=CCn1c(-c2sc(-c3ccccc3)nc2C)n[nH]c1=S	8.68% (inactive)
Cc1ccc(C)c(NC(=O)COC(=O)c2nn(C)c(=O)c3ccccc23)c1	-9.61% (inactive)
NC(=O)C1CCN(C(=O)c2ccc3c(=O)n(Cc4cccc(Br)c4)c(=S)[nH]c3c2)CC1	1.47% (inactive)
O=C1N[C@@H](Cc2ccccc2)C(=O)N2[C@@H]3N(S(=O)(=O)c4ccc(F)cc4)c4ccccc4[C@]3(Br)C[C@@H]12	-1.43% (inactive)
CN(C)c1ccc(-n2cccc2/C=N/n2cnnc2)cc1	98.6% (active)
O=C(Cn1nnc(-c2ccccc2)n1)NC(=O)NC1CCCC1	-9.99% (inactive)
O=C(C1CCN(Cc2ccc(Cl)cc2)CC1)N1CCN(Cc2ccc3c(c2)OCO3)CC1	-2.64% (inactive)
CCn1c(CSCc2c(Cl)cccc2Cl)n[nH]c1=S	67.9% (inactive)
COc1ccc(C(=O)Oc2cc(/C=N/NS(=O)(=O)c3ccc(C)cc3)ccc2OC)cc1	-2.65% (inactive)
CCOC(=O)c1cc(C)nc(S(C)(=O)=O)c1C#N	15.5% (inactive)
Cc1ccc(NCc2n[nH]c(=S)n2-c2ccccc2)cc1Cl	88.3% (active)
CC(=O)C1=C(O)C(=O)N(c2ccc(Br)cc2)C1c1ccc([N+](=O)[O-])cc1 (stereo unspecified)	96.7% (active)
CC(=O)Nc1ccc(NC(=O)CCN2C(=O)C3CC=CCC3C2=O)cc1 (stereo unspecified)	-1.74% (inactive)
O=C1C=C(c2ccnc3cc(Cl)ccc23)C[C@@H](c2ccc3c(c2)OCO3)C1	-0.313% (inactive)

Structure (SMILES)	inhibition
CCN(CC(=O)NCc1cccs1)C(=O)c1ccc(OC)c(S(=O)(=O)N2CCOCC2)c1	-4.54% (inactive)
CCn1c(SCC(=O)Nc2ccc(OC)c(OC)c2)nnc1-c1c[nH]c2ccccc12	-15.3% (inactive)
Cc1ccc(C(=O)OCC(=O)N2CC(C)CC(C)C2)cc1S(=O)(=O)N1CCCCC1 (stereo unspecified)	-62.3% (inactive)
COc1cccc(CNC(=O)CCCC(=O)Nc2cccc([N+](=O)[O-])c2)c1	-3.17% (inactive)
COc1cc(C(=O)Nc2ncccc2C)ccc1OCC(=O)N1CCOCC1	-1.3% (inactive)
CN(C)c1ccc(/C=N/NC(=O)c2ccc(Cn3cc(Br)cn3)o2)cc1	98.5% (active)
COc1ccc(CNC(=O)/C(C#N)=C/c2cccc(OC)c2OC)cc1	12.6% (inactive)
O=C1CCC/C=C/C[C@@H](CC(=O)N(CCO)Cc2ccccc2)C(=O)NC[C@H](c2ccccc2)O1	0.972% (inactive)
O=C(NCCCO)c1cc2c([nH]c3ccccc32)c(-c2ccc(F)cc2)n1	98% (active)
Cc1ccc(C(c2sc3nc(C)nn3c2O)N2CCN(c3ccc(F)cc3)CC2)cc1 (stereo unspecified)	2.24% (inactive)
Cc1ccc(-c2c3c(=O)n(C)c(=O)n(C)c3cn2-c2ccccc2O)cc1	-5.8% (inactive)
CS(=O)(=O)c1ccc(C(=O)NNC(=O)c2cccs2)cc1	-4.92% (inactive)
Cc1ccnc(N2CCCC(C(=O)Nc3cc(F)ccc3C)C2)n1 (stereo unspecified)	87.3% (active)
CN(C)CCN(C(=O)CN1C(=O)c2ccccc2C1=O)c1nc2cc3c(cc2s1)OCCO3	-1.15% (inactive)
COc1ccc(C(CNC(=O)c2ccc(S(=O)(=O)Nc3ccccc3C)cc2)N2CCOCC2)cc1 (stereo unspecified)	1.74% (inactive)
Cc1ccc(NC(=O)NC2CCCCC2)cc1S(=O)(=O)N1CCOCC1	74.4% (inactive)
Cc1ccc(-c2nnc(Nc3ccc(C(=O)N(C)C)cc3)c3ccccc23)cc1S(N)(=O)=O	-2.47% (inactive)
CCN(C(=O)COC(=O)C1CCN(S(=O)(=O)c2ccc(C)c(C)c2)CC1)C1CCS(=O)(=O)C1 (stereo unspecified)	-10.6% (inactive)
O=C(CSCc1ccccc1)Nc1ccccc1	-3.32% (inactive)
CC(=O)NCCn1c(SCC(=O)Nc2ccc(C)cc2)nc2ccccc2c1=O	-3.53% (inactive)
Cc1cc(NC(=O)COc2ccc([N+](=O)[O-])cc2)no1	8.23% (inactive)
CC(=O)Nc1ccc(NC(=O)CSc2nnnn2C2CCCCC2)cc1	-20.6% (inactive)
O=C(N/C(=C\c1ccc(O)cc1)C(=O)N1CCCCC1)c1ccccc1	99% (active)

Structure (SMILES)	inhibition
COC(=O)c1[nH]c2ccccc2c1NC(=O)CN1CCCc2ccccc21	-3.93% (inactive)
Cc1cc(C)c(NC(=O)CSc2nc3ccncc3[nH]2)c(C)c1	0.095% (inactive)
CCOc1ccc(/C=N/Nc2nncc(-c3ccccc3)n2)cc1OC	-1.74% (inactive)
Cc1cc(C)cc(NC(=O)CSCc2cnn(-c3ccccc3)c2-n2cccc2)c1	-4.84% (inactive)
CCN(CC)c1ccc2cc(C(N)=O)/c(=N\NC(=O)c3ccncc3)oc2c1	8.16% (inactive)
CCN(CC(=O)Nc1c(F)cccc1F)C(=O)c1ccc(S(=O)(=O)N2CCCCC2)cc1	-1.01% (inactive)
COc1ccc(C(=O)NCC(=O)N/N=C/c2ccc([N+](=O)[O-])o2)cc1OC	-60.3% (inactive)
COc1cccc(CNC(C)C(=O)Nc2ccc(S(=O)(=O)N3CCCC3)cc2)c1 (stereo unspecified)	-0.631% (inactive)
CC(Sc1nncn1C)C(=O)NCCC1=CCCCC1 (stereo unspecified)	-2.34% (inactive)
Cc1ccc(NC(=O)COC(=O)C2CC2)cc1S(=O)(=O)N1CCOCC1	3.43% (inactive)
COCCn1c(C)cc(C(=O)COC(=O)CNC(=O)c2ccco2)c1C	0.463% (inactive)
O=C(CN1CCN(c2ccc(O)cc2)CC1)Nc1cc(S(=O)(=O)N2CCOCC2)ccc1Cl	94.9% (active)
COc1cc(Cl)c(C)cc1NC(=O)CSc1nnc(-c2ccco2)n1CC(C)C	2.64% (inactive)
COc1ccc(C(CNC(=O)c2cccc(NS(=O)(=O)c3ccc(C)c(F)c3)c2)N2CCCC2)cc1 (stereo unspecified)	-7.21% (inactive)
Cn1c(CCN2CCCC2)nc2cc(NS(=O)(=O)c3ccccc3)ccc21	-0.934% (inactive)
O=C(O)CCC(=O)Nc1ccc(N2CCOCC2)cc1	-4.54% (inactive)
Cc1ccc(S(=O)(=O)NCCNC(C)c2ccc(Br)cc2)cc1 (stereo unspecified)	-1.35% (inactive)
CCS(=O)(=O)N1Cc2ccccc2CC1C(=O)Nc1ccc(OC)cc1OC (stereo unspecified)	-16.1% (inactive)
COc1cccc(CNC(=O)CN2C(=O)NC(Cc3ccccc3)(c3ccccc3)C2=O)c1 (stereo unspecified)	-2.85% (inactive)
CC(=NCc1ccco1)c1c(C(F)(F)F)[nH]n(-c2nc3ccccc3s2)c1=O	92.1% (active)
COc1cc(OC)cc(-c2c(C#Cc3ccsc3)c3cc(-c4ccc(SC)cc4)ccc3n2C)c1	-4.93% (inactive)
S=c1[nH]nc(/C=C/c2ccccc2)o1	83.4% (active)
COc1ccc(N2CCN(C(=O)CNC(=O)c3ccc(Br)o3)CC2)cc1	94% (active)

Structure (SMILES)	inhibition
CC(C)(C)OC(=O)C[C@@H]1C/C=C\C[C@@H](CC(=O)N[C@H](CO)Cc2ccccc2)C(=O)NCCOC1=O	1.41% (inactive)
COc1ccc(C(=O)NC(=S)NNC(=O)c2c(-c3ccccc3)noc2C)cc1	99.2% (active)
COc1cccc(OC)c1C(=O)Nc1sc2c(c1C(N)=O)CCCC2	-6.93% (inactive)
Brc1ccc(CN2CC[C@H]3C=CCc4cccc(c43)C2)cc1	-17.1% (inactive)
COc1ccc(N2CCN(CCNC(=O)CCN3C(=O)COc4ccccc43)CC2)cc1	80.3% (active)
Cc1cc(NC(=O)CSc2nc3ccccc3n2CC(C)C)no1	-5.8% (inactive)
CC1O[C@H](OC2C(COC3OC(CO)C(O)[C@H](O)C3O)OC(OC3CC[C@]4(C)C(CC[C@@]5(C)[C@@H]4C=C[C@]46OC[C@@]7(CCC(C)(C)C[C@H]74)C(O)C[C@@]56C)C3(C)C)C(O)C2O)C(O)C(O)C1O (stereo partly specified)	-3.57% (inactive)
CN=c1scc(-c2cc(OC)ccc2OC)n1/N=C/c1c(C)[nH]c2ccccc12	15.7% (inactive)
CCn1c(SC(C)C(=O)Nc2ccc(N3CCOCC3)cc2)nnc1-c1ccco1 (stereo unspecified)	46.7% (inactive)
COc1cccc(N2CCN(C(=O)C3CCCN(S(=O)(=O)c4cnc[nH]4)C3)CC2)c1 (stereo unspecified)	98.9% (active)
Cc1ccc(NC(=O)CSc2nc(CSc3ccc(C)cc3)cc(=O)[nH]2)cc1	6.9% (inactive)
Cc1ccc(C)c(NC(=O)CN(C)C(=O)COc2ccc3ccccc3c2)c1	-13.6% (inactive)
CC(C)COc1ccc(C(=O)NNC(=O)CCC(=O)c2cccs2)cc1	-17.3% (inactive)
COc1ccc(C(=O)CSc2nnc(-c3ccco3)o2)cc1	19.8% (inactive)
CCN1CCN(c2ccc(S(=O)(=O)N3CCCCC3)cc2NC(=O)c2cccc(NC(C)=O)c2)CC1	-18.1% (inactive)
CCCCCN(C(=O)CCC(=O)OCC(=O)NC1CCC(C)CC1)c1c(N)n(CCCC)c(=O)[nH]c1=O (stereo unspecified)	-10.8% (inactive)
COc1cccc2sc(NNC(=O)c3nc4ccccc4s3)nc12	93.7% (active)
COc1ccccc1C(=O)Nc1nc2nc(-c3ccccc3)cc(=O)n2[nH]1	97.8% (active)
CCCCCCCNC(=O)C1(CC2CC(c3cccc(Br)c3)=NO2)CCN(C(=O)c2cc(OCC)c(OCC)c(OCC)c2)CC1 (stereo unspecified)	-9.32% (inactive)
CCc1sc(C(=O)N2CCN(CC(=O)Nc3cccc(F)c3)CC2)cc1C	-6.06% (inactive)
Cc1ccc(S(=O)(=O)NCCC(=O)NCc2ccc(Cl)cc2)cc1C	-3.37% (inactive)
CS(=O)(=O)N(CC(=O)N1CCc2ccccc2C1)c1ccc(Br)cc1	-3.9% (inactive)

Reference: PubChem BioAssay AID485317 (Broad Institute, 2010)
